The text below walks through data of PubChem BioAssay AID488890 (Southern Research Specialized Biocontainment Screening …, 2010).

The campaign covered roughly 320,000 compounds. About 1,300 (0.41%) were called active. Another 3% or so got no clear call; they are omitted. No rule for the calls is given here. The list is a sample of the results. Potency and affinity values are given separately.

This experiment can be described thus: growth inhibition of non-replicating M. tuberculosis (AID 488890).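 Also: plate controls were DMSO cells for no effect and high antibiotic wells for full effect.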 As to conditions: Mycobacterium tuberculosis non-replicating, at 25 µM, stronger effect = higher value.
In the case of `O=C(COc1cc(F)ccc1[N+](=O)[O-])Nc1cccc(S(=O)(=O)NC2=NCCC2)c1`, the inhibition is -15.8%.
Consider `C=CCSc1nccc(=O)[nH]1`, for which the inhibition stood at 17.7%.
The figure for `COc1ccc(CCNC(=O)NC(C(F)(F)F)C(F)(F)F)cc1OC` is -0.6%.
As for `N#Cc1ccc(C23CC4(C2)[C@H](CN(Cc2ccc(C(F)(F)F)cc2)[C@@H]4c2ccccc2)C3c2ccccc2)cc1` (stereo partly drawn), the figure is 19.2%; as for `Cc1cc(C)c(NC(=S)N2CCN(c3ccc([N+](=O)[O-])cn3)CC2)cc1C`, -3%.
The figure for `OC/C(Br)=C(\Br)CO` is -3.52%; for `NC(=O)c1ccc(NC(=O)C2COc3ccccc3O2)cc1` (stereo not drawn) it is 1.12%; for `COc1ccc(OC)c(NC(=O)C2COc3ccccc3O2)c1` (stereo not drawn) it is 30.6%.
Consider `COc1ccc(CNC(=O)C2COc3ccccc3O2)cc1` (stereo not drawn), for which the inhibition was 72.5%.
As for `CC(C)(C)NC(=O)c1ccc(NC(=O)C2COc3ccccc3O2)cc1` (stereo not drawn), the figure is 45.9%; as for `CCOC(=O)CN1C(=O)N[C@@H](c2ccccc2)C(C(=O)OC)=C1C`, -18.9%; as for `COCc1ccc(C(=O)N2CCCC(N3CCN(c4ccccc4C)CC3)C2)s1` (stereo not drawn), 20.7%.
Take `O=C1C2C3C=CC(C3)C2C(=O)N1CC1CCCO1` (stereo not drawn): the inhibition is -0.04%.
The figure for `NC(=O)CCn1c(C(=O)c2cc(Cl)c(N)c(Cl)c2)c2ccccc2[n+]1[O-]` is 7%; for `O=C(Nc1cccnc1)C1OCCc2ccccc21` (stereo not drawn) it is -3.68%; for `COCCn1c(SCC(=O)Nc2ccc(S(=O)(=O)N(C)C)cc2)nc2ccccc21` it is 0.14%.
Regarding `COc1cccc(NC(=O)CCC2CCN(C(=O)C3CC=CCC3)CC2)c1` (stereo not drawn), the inhibition stood at 6.11%.
For the molecule `Cc1nc(-c2cccc(S(=O)(=O)N3CCCCC3)c2)cs1`, the inhibition came to 3.4%.
As for `COc1ccccc1NC(=O)c1cc(-c2cc(OC)c(OC)c(OC)c2)nc2ccccc12`, the figure is 1.97%; as for `COc1ccc(/C(O)=C/C(=O)C(=O)NNC(=O)c2ccccc2)cc1`, 22.9%; as for `C/C(=C\C(=O)c1ccc(Br)cc1)NCc1ccccc1`, 52.8%.
For `C/C(=C\C(=O)c1ccc(Br)cc1)NNC(=O)c1ccc(O)cc1`, the inhibition was determined as 67.2%.
As for `COc1ccc(N/C(C)=C/C(=O)c2ccccc2)cc1`, the figure is 57.9%; as for `CCOc1ccc(N2CC(C(=O)NCCCc3ccccc3)CC2=O)cc1` (stereo not drawn), 24.1%.
In the case of `Cc1cccc(NC(=O)Cn2cnc3sc(C)c(S(=O)(=O)N4CCC(C)CC4)c3c2=O)n1`, the inhibition worked out at 7.28%.
As for `CCN1CCN(c2ccc(S(=O)(=O)N3CCOCC3)cc2NC(=O)c2sccc2C)CC1`, the figure is -12.4%; as for `CC(=O)c1ccc(N2CCN(S(=O)(=O)c3cccc4nonc34)CC2)cc1`, 10.4%; as for `O=C(O)CCSc1ccccn1`, -2.61%.
The figure for `O=C(O)CSc1ccccn1` is -10.9%.
The figure for `O=C(c1nnc(-c2ccncc2)o1)c1ccccc1Cl` is 72.4%; for `O=C(c1ccccc1)c1nnc(-c2ccncc2)o1` it is 49.9%.
As to `O=C(c1cccc(F)c1)N1CCC2(CC1)NCCc1[nH]cnc12`, the inhibition is -6.44%.
For `CN(CC(O)COCc1cccs1)C1CCCCC1` (stereo not drawn), the inhibition is 4.88%.
The figure for `c1ccc(-c2cc3c(ccc4nonc43)nn2)cc1` is 21%.
As for `O=C(O)c1cc(-c2ccccc2)nc2ccccc12`, the figure is -4.94%; as for `Cc1ccc(NC(=O)CC(C)N2CCCC2)cc1` (stereo not drawn), -3.18%; as for `NCC(O)COCCC12CC3CC(CC(C3)C1)C2` (stereo not drawn), 8.67%.
In the case of `CC(NCC(O)COCc1ccc(Cl)cc1)c1ccccc1` (stereo not drawn), the inhibition came to 78.5%.
As for `Cc1nnc(NC(=O)c2ccccc2NC(=O)c2ccccc2)s1`, the figure is 33.7%; as for `O=C(Nc1nnc(C(F)(F)F)s1)c1cccnc1`, 27.8%.
The figure for `Cc1cc(-c2n[nH]c(=S)n2-c2ccccc2C)cs1` is -13.2%.
Regarding `COc1ccccc1NC(=O)COC(=O)/C=C/c1ccccc1[N+](=O)[O-]`, the inhibition came to 65.2%.
`CCN1C(=O)/C(=C/c2ccc(N3CCCC3)cc2)NC1=S`: the inhibition came out at 52.1%.
In the case of `COC(=O)COc1ccc(/C=C2/NC(=O)N(CC(=O)OC)C2=O)cc1`, the inhibition stood at 9.12%.
As for `Cc1cc(C)n(-c2ccc(C(=O)Nc3cccc(S(=O)(=O)N4CCCC4)c3)cc2)n1`, the figure is -4.31%; as for `C=CCn1c(SCC(=O)Nc2cc(C)cc(C)c2)nnc1-c1cnccn1`, -3.18%.
The figure for `CC[n+]1c(/C=C/Nc2ccccc2)oc2ccc(OC)cc21` is 35.5%; for `CC[n+]1c(/C=C/Nc2ccccc2)oc2ccccc21` it is 67.7%; for `Cc1cc(=O)oc2c3c(cc(OCC(=O)NCc4cccnc4)c12)OC(C)(C)CC3` it is 7.63%.
In the case of `CC(=O)OCCc1c2ccccc2c(CCCN(C)C)c2ccccc12`, the inhibition turned out to be 41.4%.
As for `Cc1onc(-c2c(Cl)cccc2Cl)c1COC(=O)c1ccc(Cl)cc1`, the figure is 16.1%; as for `Cc1onc(-c2c(Cl)cccc2Cl)c1C(=O)OCC(=O)c1ccccc1`, 15.6%; as for `COc1c(F)c(F)cc2c(=O)c(C(=O)O)cn(C3CC3)c12`, 4.5%.
The figure for `Cc1c(-n2cc(C(=O)O)c(=O)c3cc(F)c(N4CCCC(O)C4)c(F)c32)c(=O)n(-c2ccccc2)n1C` (stereo not drawn) is 0.14%; for `CC1CCc2cc(F)cc3c(=O)c(C(=O)O)cn1c23` (stereo not drawn) it is 35.4%.
The figure for `CCOC(=O)c1cn(C2CC2)c2c(F)c(F)c(F)cc2c1=O` is -13%.
As for `C=CCN(CC=C)C(=O)COC(=O)c1ccc(Sc2ncn[nH]2)c([N+](=O)[O-])c1`, the inhibition is 43.1%.
For the molecule `Cc1ccc(-c2ccc(SCC(=O)N3CCc4ccccc43)nn2)cc1`, the inhibition is -0.83%.
As for `CCCc1cc(N2CCN(c3ccccn3)CC2)n2nc(C)c(-c3ccccc3)c2n1`, the figure is 2.63%.
As for `CC(=O)Nc1ccc(Nc2cc(C(C)C)nc3c(-c4ccccc4)c(C)nn23)cc1`, the figure is 5.77%; as for `Cc1cc(NCCCn2ccnc2)n2nc(C)c(-c3ccc(Cl)cc3)c2n1`, -1.28%.
The figure for `CCCc1cc(N2CCCC2)n2nc(C)c(-c3ccccc3)c2n1` is 43.4%; for `Cc1nn2c(NCCCn3ccnc3)cc(C(C)C)nc2c1-c1ccccc1` it is 75.8%.
Take `CC(=O)Nc1ccc(Nc2cc(C)nc3c(-c4ccc(Cl)cc4)c(C)nn23)cc1`: the inhibition turned out to be 2.43%.
As for `Cc1cc(NC2CCCC2)n2ncc(-c3ccccc3)c2n1`, the figure is 36.8%.
Regarding `Cc1cc(NCc2ccccc2)n2ncc(-c3ccccc3)c2n1`, the inhibition stood at 14.7%.
As for `Nc1cc(N2CCNCC2)c([N+](=O)[O-])cc1Cl`, the figure is 6.14%.
As for `Cc1ccc(CNC(=O)C2CCCN(C(=O)N(C)C)C2)cc1` (stereo not drawn), the figure is -2.88%.
The figure for `C=CCN1C(=O)c2ccc(C(=O)OCC(=O)Nc3ccccc3OC)cc2C1=O` is -2.33%.
On to `CC(=O)c1cc(CN2CCN(Cc3ccccc3)C(CCO)C2)cs1` (stereo not drawn), for which the inhibition was 1.86%.
As for `Cc1cc(C(=O)N(C)CC(=O)Nc2ccc(Cl)c(C(F)(F)F)c2)no1`, the figure is 6.97%.
The figure for `Cc1c(NC(=O)COC(=O)Cn2cc(C(F)(F)F)ccc2=O)cccc1[N+](=O)[O-]` is -1.08%.
As for `Cc1cc(C)n2nc(SCC(=O)N(Cc3ccccc3)C3CCS(=O)(=O)C3)nc2n1` (stereo not drawn), the figure is -1.73%; as for `Cc1cc(NCCC(C)C)n2nc(C)c(-c3ccccc3)c2n1`, 49.1%.
In the case of `Cc1cc(Nc2ccccc2)n2nc(C)c(-c3ccccc3)c2n1`, the inhibition worked out at 15.2%.
The figure for `COc1ccc(C(=O)CC(=O)c2ccccc2O)cc1OC` is 22.7%.
Consider `O=C(CCc1ccccc1)NNC(=O)c1cc(Cl)ccc1O`, for which the inhibition is -5.64%.
As for `O=C(CC(=O)c1ccccc1)Nc1ccc(Cl)cc1`, the figure is 51.8%; as for `Cc1ccc(O)c(C(=O)CC(=O)c2cccc(F)c2)c1`, -5.71%.
`C/C(=N\NC(=O)CNc1cccc(Cl)c1C)C1CC1`: the inhibition was found to be 2.17%.
As for `CC(=O)Nc1ccc(C(=O)N2CCN(S(=O)(=O)c3ccc4c(c3)OCCCO4)CC2)cc1`, the figure is -1.17%; as for `Cc1sc(NC(=O)C2=COCCO2)nc1-c1ccc(Cl)cc1`, 3.57%; as for `c1ccc(CN2CCN(c3cnc4ccccc4n3)CC2)cc1`, 3.95%.
The figure for `COc1cc(C(=O)NC(=S)NNC(=O)[C@H]2C[C@@H]2c2ccccc2)cc(OC)c1OC` is 62.4%; for `COc1cc(OC)cc(C(=O)NC(=S)NNC(=O)[C@H]2C[C@@H]2c2ccccc2)c1` it is 78.5%.
As for `CC(=O)NCCc1nc2cc(NS(=O)(=O)c3ccc(Cl)cc3)ccc2n1C`, the figure is -19.6%; as for `COCCCN(CC(=O)Nc1ccc(F)cc1)S(=O)(=O)c1cccs1`, 5.35%.
Consider `NNC(=O)/C(=C/c1cccs1)NC(=O)c1ccccc1Cl`, for which the inhibition is 1.61%.
As for `Nc1ccc(C(=O)Nc2ccc(OC(F)(F)C(F)F)c(NC(=O)c3ccc(N)cc3)c2)cc1`, the figure is 20.7%; as for `CCN(CC)S(=O)(=O)c1ccc(NS(=O)(=O)c2ccc(OC)c([N+](=O)[O-])c2)cc1`, -6.27%; as for `O=C(O)c1cn(C2CC2)c2cc(N3CCN(S(=O)(=O)c4ccc5c(c4)OCCO5)CC3)c(F)cc2c1=O`, 79.5%.
The figure for `CCCCCCCCCC(=O)N1CCN(c2cc3c(cc2F)c(=O)c(C(=O)O)cn3CC)CC1` is 6.5%; for `CCn1cc(C(=O)NN)c(=O)c2cc(F)c(N3CCN(C)CC3)cc21` it is -3.82%; for `CCCCCCCC(=O)N1CCN(c2cc3c(cc2F)c(=O)c(C(=O)O)cn3CC)CC1` it is 72.9%.
As for `CCCCCCCCC(=O)N1CCN(c2cc3c(cc2F)c(=O)c(C(=O)O)cn3CC)CC1`, the figure is 62.8%; as for `CCOC(=O)c1cn(CC)c2cc(N3CCN(C)CC3)c(F)cc2c1=O`, -0.72%.
Take `CCc1ccc(/C=N/NC(=O)Cc2ccc(OC)c(OC)c2)s1`: the inhibition amounted to 9.54%.
As for `COC(=O)C1=C2SC(C)C(=O)N2C(N)=C(C#N)C1c1ccc(OC)c(OC)c1` (stereo not drawn), the figure is 5.18%.
Regarding `CC(=O)c1ccc(NC(=O)CCC(=O)OCC(F)(F)C(F)F)cc1`, the inhibition is -4.72%.
Consider `CC(=O)Nc1ccccc1OCc1cnc(Cl)s1`, for which the inhibition was 21%.
The figure for `Cc1cc(S(=O)(=O)Nc2cc(C)c(O)c(C)c2)c(C)s1` is 13%; for `COc1ccc(-c2cc(NCCc3ccncc3)n3ncnc3n2)cc1` it is 24.4%; for `COc1ccc(-c2cc(NCc3ccccn3)n3ncnc3n2)cc1` it is 55.9%.
Consider `C[C@H](CO)N1C[C@H](C)[C@@H](CN(C)S(=O)(=O)c2ccccc2)Oc2ccc(NC(=O)C3CC3)cc2C1=O`, for which the inhibition is 6.81%.
The figure for `Cc1cc(Br)ccc1SCC(=O)OCC(=O)NC1CCCC1` is 35.6%.
As to `O=C(Nc1ccc([N+](=O)[O-])cc1)c1cncc(Br)c1`, the inhibition was found to be 13.8%.
As for `Cc1csc(NC(=O)c2ccc(C(=O)Nc3nc(C)cs3)cc2)n1`, the figure is -7.26%; as for `COc1ccc(NC(=O)c2cc([N+](=O)[O-])ccc2N2CCCC2)cc1`, -2.99%; as for `O=C(Nc1ccc(N2CCCCC2)cc1)c1cc([N+](=O)[O-])cc([N+](=O)[O-])c1`, 14.1%.
Regarding `CC(=O)Nc1ccc(C(=O)NNC(=O)c2cc([N+](=O)[O-])cc([N+](=O)[O-])c2)cc1`, the inhibition worked out at 16.3%.
As for `O=C(Nc1ccc(NC(=O)c2cccc([N+](=O)[O-])c2)cc1)c1cccc([N+](=O)[O-])c1`, the figure is -7.47%; as for `Cc1csc(NC(=O)c2ccc(C)c([N+](=O)[O-])c2)n1`, 5.36%; as for `COc1ccc(NC(=O)c2cc([N+](=O)[O-])ccc2N2CCCCC2)cc1`, -7.4%.
